Source: PubChem BioAssay (NCATS)
Inconclusive results are not listed. The source made the active and inactive calls. Calls come from the whole dose curve; as a rule, active = well fitted inhibition curve with a large enough effect; inconclusive = small, poorly fitted or top-dose-only effect; inactive = flat fitted curve, though single readings scatter.

Experiments:
Test in all cases: qHTS profiling for inhibitors of Plasmodium falciparum proliferation (AID 504749); note: nearly all actives have a fitted effect of over 60% in size
Conditions in all cases: P. falciparum in erythrocytes, SYBR Green DNA, 72 h; series mostly up to 28.7 µM
ATS95 = tested on: ATS95
Outline: (§1)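 Parasite proliferation within erythrocytes, 72 h exposure. Endpoint: SYBR Green I fluorescence after overnight lysis at room temperature. Controls: 0.29 uM artemisinin, DMSO.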

C2A = tested on: C2A
Outline: as §1

CP185 = tested on: CP185
Outline: as §1

CP191 = tested on: CP191
Outline: as §1

CP192 = tested on: CP192
Outline: as §1

CP194 = tested on: CP194
Outline: as §1

CP201 = tested on: CP201
Outline: as §1

CP203 = tested on: CP203
Outline: as §1

CP211 = tested on: CP211
Outline: as §1

CP215 = tested on: CP215
Outline: as §1

CP217 = tested on: CP217
Outline: as §1

CP237 = tested on: CP237
Outline: as §1

CP238 = tested on: CP238
Outline: as §1

CP247 = tested on: CP247
Outline: as §1

CP250 = tested on: CP250
Outline: as §1

CP252 = tested on: CP252
Outline: as §1

CP256 = tested on: CP256
Outline: as §1

CP260 = tested on: CP260
Outline: as §1

CP262 = tested on: CP262
Outline: as §1

CP265 = tested on: CP265
Outline: as §1

Measured: Potency

CCCCCCCCCCCCCC(=O)OCC(COP(=O)([O-])OCC[N+](C)(C)C)OC(=O)CCCCCCCCCCCCC (stereo not given)
inactive: ATS95 | C2A | CP185 | CP191 | CP192 | CP194 | CP201 | CP203 | CP211 | CP215 | CP217 | CP237 | CP238 | CP247 | CP250 | CP252 | CP256 | CP260 | CP262 | CP265

[O]=[Bi][O]C(=O)[O][Bi]=[O]
inactive: ATS95 | C2A | CP185 | CP191 | CP192 | CP194 | CP201 | CP203 | CP211 | CP215 | CP217 | CP237 | CP238 | CP247 | CP250 | CP252 | CP256 | CP260 | CP262 | CP265

CCOC(C)OCC
inactive: ATS95 | C2A | CP185 | CP191 | CP192 | CP194 | CP201 | CP203 | CP211 | CP215 | CP217 | CP237 | CP238 | CP247 | CP250 | CP252 | CP256 | CP260 | CP262 | CP265

O=C1[O][Bi][O]c2ccccc21
inactive: ATS95 | C2A | CP185 | CP191 | CP192 | CP194 | CP201 | CP203 | CP211 | CP215 | CP217 | CP237 | CP238 | CP247 | CP250 | CP252 | CP256 | CP260 | CP262 | CP265

O=C1c2ccccc2C(=O)c2c1ccc(O)c2O
inactive: ATS95 | C2A | CP185 | CP191 | CP192 | CP194 | CP201 | CP203 | CP211 | CP215 | CP217 | CP237 | CP238 | CP247 | CP250 | CP252 | CP256 | CP260 | CP262 | CP265

O=C1c2ccccc2C(=O)C1c1ccc(Cl)cc1
inactive: ATS95 | C2A | CP185 | CP191 | CP192 | CP194 | CP201 | CP203 | CP211 | CP215 | CP217 | CP237 | CP238 | CP247 | CP250 | CP252 | CP256 | CP260 | CP262 | CP265

NC(=O)[C@@H]1CCCN1C(=O)[C@H](Cc1cnc[nH]1)NC(=O)[C@@H]1CCC(=O)N1
inactive: ATS95 | C2A | CP185 | CP191 | CP192 | CP194 | CP201 | CP203 | CP211 | CP215 | CP217 | CP237 | CP238 | CP247 | CP250 | CP252 | CP256 | CP260 | CP262 | CP265

CC(=O)Nc1c(I)c(C(=O)O)c(I)c(N(C)C(C)=O)c1I
inactive: ATS95 | C2A | CP185 | CP191 | CP192 | CP194 | CP201 | CP203 | CP211 | CP215 | CP217 | CP237 | CP238 | CP247 | CP250 | CP252 | CP256 | CP260 | CP262 | CP265

OC1OC[C@@H](O)[C@H](O)[C@@H]1O (stereo not given in full)
inactive: ATS95 | C2A | CP185 | CP191 | CP192 | CP194 | CP201 | CP203 | CP211 | CP215 | CP217 | CP237 | CP238 | CP247 | CP250 | CP252 | CP256 | CP260 | CP262 | CP265

c1ccc(-n2cnnn2)cc1
inactive: ATS95 | C2A | CP185 | CP191 | CP192 | CP194 | CP201 | CP203 | CP211 | CP215 | CP217 | CP237 | CP238 | CP247 | CP250 | CP252 | CP256 | CP260 | CP262 | CP265

CCCc1ccc(C(=O)O)cc1
inactive: ATS95 | C2A | CP185 | CP191 | CP192 | CP194 | CP201 | CP203 | CP211 | CP215 | CP217 | CP237 | CP238 | CP247 | CP250 | CP252 | CP256 | CP260 | CP262 | CP265

NCC[C@H](O)C(=O)N[C@@H]1C[C@H](N)[C@@H](O[C@H]2O[C@H](CN)CC[C@H]2N)[C@H](O)[C@H]1O[C@H]1O[C@H](CO)[C@@H](O)[C@H](N)[C@H]1O
inactive: ATS95 | C2A | CP185 | CP191 | CP192 | CP194 | CP201 | CP203 | CP211 | CP215 | CP217 | CP237 | CP238 | CP247 | CP250 | CP252 | CP256 | CP260 | CP262 | CP265

O=C(NCCNCC(O)COc1ccc(O)cc1)N1CCOCC1 (stereo not given)
inactive: ATS95 | C2A | CP185 | CP191 | CP192 | CP194 | CP201 | CP203 | CP211 | CP215 | CP217 | CP237 | CP238 | CP247 | CP250 | CP252 | CP256 | CP260 | CP262 | CP265
